Drawing on PubChem BioAssay AID1508600 (Functional Genomics Laboratory (NCATS/FGL), 2020), this text covers z-score for 30 sequences.

The campaign covered roughly 53,000 sequences. About 3,700 (7%) were called active.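 How the source made its calls: active means gene knockdowns whose robust z-score for IL-1 alpha signal is at least 2 or at most -2, so actives lie on both sides; inactive means the rest.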 The full list was thinned out, with actives kept by preference.

The assay in a line: Components of the Cytosolic LPS Sensing Pathway: Gene Identification via Genome-wide siRNA Screen.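 Further: robust z of the log signal after scaling to non-targeting control siRNA wells of the plate.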 The following applies: RAW264.7 macrophages, IL-1a HTRF, actives lie on both sides, screened at 100 nM (by protocol), cells primed 5 h with Pam3CSK4 first. Put shortly: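 Read-out: IL-1a HTRF on supernatant, divided by plate negative-control median ×100, log-transformed and converted to robust z-score. Cells were RAW264.7 given 100 nM siRNA, Pam3CSK4-primed 5 hours, then LipidA-transfected 24 hour.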
Turning to CGCUCAUUUAGACAUAGAGTT against Ass1, the z-score is 0.686 (inactive).

Regarding GCUGGUAAACAUAGGUGGCTT against C1qtnf4, the z-score was 2.18 (active).

Regarding GCACCUUCAGCUAUCUAACTT against Nepn, the z-score is 0.478 (inactive).

For the sequence CCUAGAUUCGGACAAGGAUTT against Kctd5, the z-score was -0.424 (inactive).

With GGCUAUAAAAGCACAGUUUTT against Slc25a26, the z-score is -0.61 (inactive).

Take GGAAGGUAAUUGCUUUUAGTT against Gmeb1: the z-score was 0.533 (inactive).

GGAAACCUGAUGAUCUUUUTT against Olfr421-ps1: the z-score was -1.27 (inactive).

For the sequence CUACAGUGGCAAUAAUAUUTT against Rpl30, the z-score was 0.425 (inactive).

For GCCUGUGUAUUCUCGCUAUTT against Mon1a, the z-score was 0.345 (inactive).

GGAAACCGUUCUCAUUAAATT against Mrpl30: the z-score was 0.599 (inactive).

On to CGACCAUUCCUUUGAGUUATT against Atl1, for which the z-score was 3.09 (active).

In the case of GGUACAGUGCAUCGACAUGTT against Eng, the z-score is 0.879 (inactive).

In the case of GGAGCAAUUGAGAAAGAAGTT against Moap1, the z-score was 0.508 (inactive).

In the case of GGUGGAAGACUUCAGUGAATT against Clgn, the z-score is 0.384 (inactive).

Consider GGACUUGAUCAAUGGCUAUTT against Wscd1, for which the z-score is -0.043 (inactive).

Consider GGGACUUUAAAAAAGACUCTT against Olfr1366, for which the z-score is 2.1 (active).

CCAUUGGAUUGGAACUGGATT against Dhx57: the z-score was -0.288 (inactive).

For the sequence GGCAAAAUGAUCUGCUUUCTT against Trim69, the z-score was -0.125 (inactive).

For the sequence GGAACUGUUUGACAGUGAGTT against Pex19, the z-score is -0.811 (inactive).

Consider GGGCAGAAACAAAAGGUUATT against Tmlhe, for which the z-score was 0.917 (inactive).

Turning to CGCAAAGUGGACAAACGUATT against Kcne3, the z-score was 0.0218 (inactive).

Consider GCGCAAUACGUGGGUUUGUTT against Shisal2b, for which the z-score is 0.254 (inactive).

Take CCAUGUGCUGUGCACUACGTT against Chst14: the z-score was 0.358 (inactive).

Consider GGUCGGUGUUUUAUCUGCUTT against Slc17a9, for which the z-score was -3.2 (active).

For the sequence GGAAGCUCUUAAAAGGUUGTT against Hdhd2, the z-score was 0.226 (inactive).

For the sequence GGUUUGAGAAAUUGGACAUTT against Pou6f1, the z-score is 3.72 (active).

In the case of GCACACUACAACGUAUCACTT against Stpg2, the z-score is 1.31 (inactive).

For the sequence GGGCUUGUUUGACUUUCAUTT against Btd, the z-score is 0.175 (inactive).

Turning to GGCAUCAAGCAAUUCACUCTT against Zfp455, the z-score is 1.14 (inactive).

Take GGUCAUGCAGGUUUUGAAUTT against Snd1: the z-score is 1.9 (inactive).
